High-throughput results as filed in PubChem BioAssay.
APP transl inh = APP translation inhibition; 0.82% of 190,000 active; AID 1285; inhibition, % at 2 µM; SH-SY5Y APP 5'UTR-luciferase reporter, luminescence;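 active = inhibition above a set limit, derived from the sample mean plus 3 SD, cut at about 45% in these data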
Ba/F3 V617F tox = reduce viability of Ba/F3 cells dependent on JAK2V617F | Ba/F3 EpoR-JAK2V617F viability, ATP luminescence | inhibition, % at 5.6 µM | 1.1% of 220,000 active | AID 1446;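 active = inhibition above the campaign mean plus 3 SD over all tested compounds, cut at about 24% in these data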;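 note: cytokine-independent growth of Ba/F3 cells driven by EpoR plus mutant JAK2; 0% = DMSO-treated cells and 100% = JAK inhibitor I control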
aSyn 5UTR inh = 5' untranslated region of α-synuclein, MLPCN primary screen | AID 1813 | inhibition, % (tested at 7.5 µM) | 0.82% of 300,000 active | alpha-synuclein 5'UTR reporter, inhibitor activity; in the data active = inhibition above about 60%;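 note: H4 neuroglioblastoma cells stably carrying SNCA 5'UTR luciferase fusion; 0% = DMSO wells and 100% = positive control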
KLF5 inhibitor = suppresses KLF5 promoter-driven expression; DLD-1 KLF5 promoter-luciferase reporter, luminescence; inhibition, % at 5 µM; 0.23% of 290,000 active; AID 1700;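 active = inhibition above a per-plate limit of that plate's mean compound inhibition plus 3 SD, cut at about 60% in these data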;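 note: 0% = DMSO wells and 100% = LY294002 at 200 µM; higher means less KLF5 promoter-driven luciferase light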
IEC-6 tox-1 = kills IEC-6 intestinal cells in KLF5 counter-screen | 0.78% of 290,000 active | AID 1825 | inhibition, % at 5 µM | IEC-6 cytotoxicity, luminescence viability; in the data active = inhibition above about 22%;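 note: 0% = plate median of test compound wells and 100% = cytotoxic reference compound wells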
BaF3 parental = counter-screen for JAK2V617F inhibitors: parental Ba/F3 viability inhibitors. AID 1486. CellTiter-Glo ATP luminescence. inhibition, % at 5.6 µM. 1.1% of 220,000 active;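 active = inhibition above a per-campaign cutoff, the mean inhibition of all tested compounds plus 3 SD, cut at about 27% in these data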;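 note: 0% = DMSO wells and 100% = JAK Inhibitor I control wells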
KLF5 confirm = KLF5 inhibition, confirmation assay | shares compounds with KLF5 inhibitor | DLD-1 KLF5 promoter firefly luciferase reporter, luminescence | inhibition, % at 4 µM | 79% of 610 active | AID 1834;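 active = inhibition above a set limit taken from the earlier primary screen, cut at about 63% in these data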;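 note: 0% = DMSO wells and 100% = LY294002 at 200 µM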
IEC-6 tox-2 = counter-screen for KLF5 inhibitors: cytotoxicity in rat IEC-6 cells; shares compounds with KLF5 inhibitor; IEC-6 rat intestinal cells, viability luminescence; inhibition, % at 4 µM; 56% of 610 active; AID 1905; in the data active = inhibition above about 23%;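 note: cells exposed to compounds for 48 hours before viability read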
* hit, by the source's call; · = no result shown. Shown are actives, neighbours in structure and some others; about 2.2% of the full set was active somewhere.

SMILES | APP transl inh | Ba/F3 V617F tox | aSyn 5UTR inh | KLF5 inhibitor | IEC-6 tox-1 | BaF3 parental | KLF5 confirm | IEC-6 tox-2
COc1ccc(C(=O)NNC(=O)c2ccccn2)cc1 | -125 | 12 | 79* | 77* | 24* | 11 | -127 | 1
CCOc1ccc(NC(=O)Nc2cccc(C(=O)O)c2)cc1 | 70* | 6 | 108* | 94* | -1 | 9 | 101* | 16
COc1cc(C2C(C#N)=C(C)NC3=C2C(=O)c2ccccc23)cc(OC)c1OC (configuration not stated) | 4 | 88* | · | 78* | 94* | 74* | 43 | 45*
O=C(Nc1ccc(Cl)cc1)Nc1cccc(C(=O)O)c1 | -1 | -1 | 42 | 66* | -7 | 12 | 72* | 3
CCCC(=O)NC(c1ccc(Cl)cc1Cl)c1ccc2cccnc2c1O (configuration not stated) | · | · | 64* | 82* | 19 | · | 82* | 53*
Clc1ccc2c(c1)C(C1=NCCN1)c1ccccc1CS2 (configuration not stated) | 97* | 76* | 79* | 80* | 66* | 70* | 90* | 46*
O=[N+]([O-])c1cc(CN2CCN(c3ccccc3)CC2)c(O)c2ncccc12 | 80* | 74* | 82* | 76* | 52* | 76* | 89* | 77*
CCOC(=O)c1ccc(NC(=O)c2nc(SC)ncc2Cl)cc1 | · | · | -5 | -18 | -5 | · | · | ·
CCOc1ccc(-c2ccc(SC)nn2)cc1 | -77 | 10 | 76* | 78* | 10 | 12 | 60 | 14
CC(C)Oc1ccc(CN2CCC(n3nccc3NC(=O)CCc3ccccc3)CC2)cc1 | · | · | 7 | -1 | -1 | · | · | ·
COc1ccccc1N1CCN(c2nc(C)nc3c2oc2ccccc23)CC1 | 93* | 65* | 90* | 67* | 80* | 71* | 79* | 64*
CCN(C(=O)COC(=O)c1ccccc1NCCO)c1cccc2ccccc12 | · | · | 9 | · | · | · | · | ·
CCOc1ccc(NC(=O)c2ccccn2)cc1 | -116 | 6 | 104* | 79* | 7 | 12 | 50 | 11
CCOC(CCNC(=O)c1cn(CCOC)c(=O)c2c1c1ccccc1n2C)OCC | · | · | 6 | -37 | 0 | · | · | ·
CSc1nc(N(C)NC(=O)c2ccc(F)cc2)c2ccccc2n1 | 95* | 72* | 77* | 79* | 78* | 73* | 78* | 61*
Cc1occc1C(=O)N/N=C/c1c(O)ccc2ccccc12 | · | · | 54 | 57 | 18 | · | · | ·
Cc1ccc(C(=O)Nc2cnc3ccccc3c2)cc1 | 31 | 1 | 103* | 97* | 6 | 3 | 105* | 5
COc1ccc(Cl)cc1NC(=O)CN(C)CC(=O)Nc1ccccc1N1CCOCC1 | 83* | 83* | 112* | 66* | 77* | 76* | 77* | 57*
CC(C)(C)NC(=O)NC(=O)CSc1nnc(COc2ccccc2Cl)o1 | -3 | 2 | 3 | -14 | 0 | 2 | · | ·
CC(NC(N)=O)C(=O)Nc1ccc(Cl)c(S(=O)(=O)Nc2ccc(Br)cc2)c1 (configuration not stated) | 26 | 1 | -1 | -2 | 0 | 3 | · | ·
S=C(Nc1ccc(Cl)cc1)Nc1cccc2cnccc12 | 16 | 12 | -13 | 4 | 8 | 7 | · | ·
Nc1c(C(=O)Nc2cccc(C(=O)O)c2)sc2nc3c(cc12)CCCC3 | · | · | 77* | 84* | 0 | · | 90* | -8
O=[N+]([O-])c1ccc(O)c(/C=N/Nc2ccccn2)c1 | 76* | 68* | 95* | 65* | 5 | 34* | 58 | 54*
Cc1cccc(C)c1-n1c(C)cc(/C=N\Nc2ccc([N+](=O)[O-])cn2)c1C | 6 | 1 | -20 | -26 | 11 | 3 | · | ·
CCN(CC(=O)NCCCN1CCOCC1)S(=O)(=O)c1ccc(F)cc1 | · | · | 6 | 0 | 0 | · | · | ·
SMILES | APP transl inh | Ba/F3 V617F tox | aSyn 5UTR inh | KLF5 inhibitor | IEC-6 tox-1 | BaF3 parental | KLF5 confirm | IEC-6 tox-2
Brc1ccc(-c2noc3c2-c2nc(-c4ccccc4)sc2CC3)cc1 | · | · | 2 | · | · | · | · | ·
Clc1ccccc1/C=C/c1nc(-c2ccccn2)no1 | · | -2 | 104* | 72* | -6 | 2 | 73* | 5
CCc1ccc(S(=O)(=O)N2CCCC(N3CCN(c4ccc(OC)cc4)CC3)C2)cc1 (configuration not stated) | · | · | 24 | -27 | 0 | · | · | ·
COc1ccc(CNC(=O)C2CCCN2C(=O)NCc2ccccc2)cc1 (configuration not stated) | · | · | -6 | -2 | 5 | · | · | ·
O=C(/C=C/c1ccccc1)Nc1cccc(C(=O)O)c1 | 64* | -2 | 95* | 102* | 4 | 10 | 101* | 1
CC(C)Cn1cnc2c(=O)oc3ccccc3c21 | 3 | -1 | -5 | -18 | -7 | 1 | · | ·
Cc1cccc(NC(=S)NC(=O)/C=C/c2ccco2)c1 | 62* | 72* | -60 | 74* | 79* | 78* | 23 | 29*
C=CCOc1c(Cl)cc(CNc2ccc(N(C)C)cc2)cc1OC | -67 | -5 | -17 | -5 | -8 | 3 | · | ·
O=C(Cn1c2[n+](c3ccc(C(F)(F)F)cc31)CCCCC2)Nc1ccccc1 | -2 | 1 | 8 | 0 | 2 | 7 | · | ·
O=C(Nc1nccs1)c1cc2c(s1)CCCCC2 | -37 | -1 | 72* | 75* | 9 | 7 | 70* | -1
Oc1ccc(CN2CCc3ccccc3C2)c2cccnc12 | 87* | 75* | 103* | 71* | 6 | 77* | 63* | 19
Cc1ccc(/C=C2/SC(=S)N(CCCC(=O)Nc3ccc(O)cc3)C2=O)cc1 | 63* | 1 | 86* | 67* | 5 | -2 | 107* | 7
O=C(NCCCN1CCOCC1)c1ccc(/C=C2\Oc3ccccc3N(Cc3ccccc3F)C2=O)cc1 | · | · | -40 | -15 | -1 | · | · | ·
CC(=O)Nc1ccc(S(=O)(=O)N(CCO)Cc2ccccc2)cc1 | 8 | 0 | 2 | -24 | -6 | 5 | · | ·
O=C(OCc1ccc([N+](=O)[O-])cc1Cl)c1cnccn1 | · | · | -8 | -15 | 2 | · | · | ·
COc1cc(/C=C/c2nc3ccccc3s2)cc(OC)c1O | -129 | -2 | -69 | -37 | 2 | -4 | · | ·
CCC(C)C(=O)N1CCc2cc(-c3csc(N)n3)ccc21 (configuration not stated) | -86 | 6 | -172 | -145 | -2 | 9 | · | ·
CN(Cc1nc(-c2ccc(Cl)cc2)no1)C(=O)CCN1C(=O)[C@H]2CC=CC[C@H]2C1=O | · | · | -6 | -34 | -2 | · | · | ·
CCOC(=O)c1sc(NC(=O)c2cc3ccccc3o2)nc1C | -116 | 4 | -113 | 82* | 6 | 2 | 62* | -4
CCN(CC(=O)Nc1ccc(NC(C)=O)cc1)C(=O)/C=C/c1c(C)nn(-c2ccc(F)cc2)c1C | · | · | 4 | -2 | 3 | · | · | ·
